This is an account of results in the supplement of paper PMC10849652.

About 7,900 targets were measured; listed, in parts, are those with a hit and a random draw of the rest. About 0.6% of all pairs of compound and target were hits. Unmarked numbers belong to inactive results.

Holding throughout (experiment): log2 fold change, soluble protein after heating vs DMSO (PISA); higher = thermal stabilisation; K562 cells, 10 uM, 30 min; active = over 0.2 and 3.5 SD of the protein, either way, in both replicates (recomputed)
Compound in test [1]: COC1=CC=C(C=C1)CN2C=CC3=C2C=C(C=C3)C(=O)NO
The essentials:
(§1)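 Quantification of soluble protein used TMTpro 16plex LC-MS/MS, with channel sums equalised. Samples were the supernatant after 21,000xg for 90 min of pooled aliquots from K562 cells (2×10^6 cells/mL) treated with 10 μM compound for 30 min, heated for 3 min over 48°C-58°C, and extracted in PBS with 0.5% NP-40 at 4°C. Values, from duplicates, describe thermal stability against control samples on a log2 fold-change scale.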

Compound in test [2]: CON(C)C(=O)N1N=C(c2cc(F)ccc2F)S[C@@]1(CCCN)c1ccccc1 [filanesib]
The essentials:
as §1

Compound in test [3]: COc1cc(C(=O)O)ccc1NC(=O)[C@@H]1N[C@@H](CC(C)(C)C)[C@](C#N)(c2ccc(Cl)cc2F)[C@H]1c1cccc(Cl)c1F [idasanutlin]
In short, it runs like this:
as §1

Compound in test [4]: COc1cc(Nc2ncc3c(n2)-c2ccc(Cl)cc2C(c2c(F)cccc2OC)=NC3)ccc1C(=O)O [alisertib]
The essentials:
as §1

Compound in test [5]: COc1cc2nc(-c3cc(F)ccc3O)nc(N[C@@H]3CNC[C@H]3C(C)(C)O)c2cc1OC
The essentials: as §1

Compound in test [6]: COc1cc2ncnc(Nc3ccc(F)c(Cl)c3)c2cc1OCCCN1CCOCC1 [gefitinib]
The essentials:
as §1

Compound in test [7]: COc1cccc2cc(-c3nc([C@H]4CC[C@H](C(=O)O)CC4)n4ncnc(N)c34)[nH]c12
The essentials: as §1

Compound in test [8]: CS(=O)(=O)CCNCc1ccc(-c2ccc3ncnc(Nc4ccc(OCc5cccc(F)c5)c(Cl)c4)c3c2)o1 [lapatinib]
The essentials:
as §1

Compound in test [9]: CS(=O)(=O)c1ccc(-c2cnc(N)c(C(=O)Nc3ccccc3)n2)cc1
In short, it runs like this: as §1

Compound in test [10]: C[C@@H](Oc1cc(-c2cnn(C3CCNCC3)c2)cnc1N)c1c(Cl)ccc(F)c1Cl [crizotinib]
In short, it runs like this: as §1

Compound in test [11]: C[C@@H]1COCCN1C2=NC(=NC(=C2)C3(CC3)S(=O)(=O)C)C4=C5C=CNC5=CC=C4
In short, it runs like this: as §1

Compound in test [12]: C[C@H](Nc1ncnc2nc[nH]c12)c1cc2cccc(Cl)c2c(=O)n1-c1ccccc1 [duvelisib]
The essentials: as §1

Compound in test [13]: Cc1cc(Nc2cc(N3CCN(C)CC3)nc(Sc3ccc(NC(=O)C4CC4)cc3)n2)n[nH]1 [tozasertib]
The essentials: as §1

Compound in test [14]: Cc1cc(SCc2sc(-c3ccc(C(F)(F)F)cc3)nc2C)ccc1OCC(=O)O
The essentials:
as §1

Compound in test [15]: Cc1ccc(-n2nc(C(C)(C)C)cc2NC(=O)Nc2ccc(OCCN3CCOCC3)c3ccccc23)cc1 [doramapimod]
In short, it runs like this: as §1

Compound in test [16]: Cc1ccc(C(=O)N(CCCN)[C@@H](c2nc3cc(Cl)ccc3c(=O)n2Cc2ccccc2)C(C)C)cc1 [ispinesib]
In short, it runs like this:
as §1

Compound in test [17]: CO[C@H]1C[C@@H]2CC[C@@H](C)[C@@](O)(O2)C(=O)C(=O)N2CCCC[C@H]2C(=O)O[C@H]([C@H](C)C[C@@H]2CC[C@H](n3cnnn3)[C@H](OC)C2)CC(=O)[C@H](C)/C=C(\C)[C@@H](O)[C@@H](OC)C(=O)[C@H](C)C[C@H](C)/C=C/C=C/C=C/1C [zotarolimus]
In short, it runs like this:
as §1

Compound in test [18]: CS(=O)(=O)N1CCN(Cc2cc3nc(-c4cccc5[nH]ncc45)nc(N4CCOCC4)c3s2)CC1 [pictilisib]
In short, it runs like this: as §1

Compound in test [19]: C[C@H](C1=CC=C(C=C1)C(=O)NC2=C3C=CNC3=NC=C2)N
In short, it runs like this:
as §1

Compound in test [20]: Cc1cc(Nc2cc(CN3CCOCC3)c3nc(C)c(Cc4ccc(Cl)cc4F)n3n2)n[nH]1 [gandotinib]
The essentials: as §1

Chain of UniProt P18146 (P18146 whole entry, looked up): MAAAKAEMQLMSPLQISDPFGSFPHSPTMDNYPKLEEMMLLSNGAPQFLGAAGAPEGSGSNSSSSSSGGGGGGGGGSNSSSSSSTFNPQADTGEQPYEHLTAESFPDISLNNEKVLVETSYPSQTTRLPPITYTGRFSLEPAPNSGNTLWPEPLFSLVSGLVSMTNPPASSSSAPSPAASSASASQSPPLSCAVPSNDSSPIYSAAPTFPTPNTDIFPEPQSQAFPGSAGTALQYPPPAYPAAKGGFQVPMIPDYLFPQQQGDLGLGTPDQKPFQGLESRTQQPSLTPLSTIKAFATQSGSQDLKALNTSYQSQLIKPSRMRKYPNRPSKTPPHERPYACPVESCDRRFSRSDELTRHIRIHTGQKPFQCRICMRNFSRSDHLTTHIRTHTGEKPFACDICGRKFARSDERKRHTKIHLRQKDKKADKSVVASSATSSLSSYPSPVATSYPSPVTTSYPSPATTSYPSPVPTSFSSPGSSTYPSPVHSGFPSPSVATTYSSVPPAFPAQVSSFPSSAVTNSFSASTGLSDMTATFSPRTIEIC
Chain of UniProt O75822 (O75822 whole entry, looked up): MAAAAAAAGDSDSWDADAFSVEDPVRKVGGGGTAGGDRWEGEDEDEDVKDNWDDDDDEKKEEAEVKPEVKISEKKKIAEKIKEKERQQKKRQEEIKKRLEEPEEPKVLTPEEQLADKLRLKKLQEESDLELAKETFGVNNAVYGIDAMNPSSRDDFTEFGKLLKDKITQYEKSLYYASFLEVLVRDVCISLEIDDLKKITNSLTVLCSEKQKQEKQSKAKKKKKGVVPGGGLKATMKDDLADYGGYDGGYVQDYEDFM
Chain of UniProt Q04637 (Q04637 whole entry, looked up): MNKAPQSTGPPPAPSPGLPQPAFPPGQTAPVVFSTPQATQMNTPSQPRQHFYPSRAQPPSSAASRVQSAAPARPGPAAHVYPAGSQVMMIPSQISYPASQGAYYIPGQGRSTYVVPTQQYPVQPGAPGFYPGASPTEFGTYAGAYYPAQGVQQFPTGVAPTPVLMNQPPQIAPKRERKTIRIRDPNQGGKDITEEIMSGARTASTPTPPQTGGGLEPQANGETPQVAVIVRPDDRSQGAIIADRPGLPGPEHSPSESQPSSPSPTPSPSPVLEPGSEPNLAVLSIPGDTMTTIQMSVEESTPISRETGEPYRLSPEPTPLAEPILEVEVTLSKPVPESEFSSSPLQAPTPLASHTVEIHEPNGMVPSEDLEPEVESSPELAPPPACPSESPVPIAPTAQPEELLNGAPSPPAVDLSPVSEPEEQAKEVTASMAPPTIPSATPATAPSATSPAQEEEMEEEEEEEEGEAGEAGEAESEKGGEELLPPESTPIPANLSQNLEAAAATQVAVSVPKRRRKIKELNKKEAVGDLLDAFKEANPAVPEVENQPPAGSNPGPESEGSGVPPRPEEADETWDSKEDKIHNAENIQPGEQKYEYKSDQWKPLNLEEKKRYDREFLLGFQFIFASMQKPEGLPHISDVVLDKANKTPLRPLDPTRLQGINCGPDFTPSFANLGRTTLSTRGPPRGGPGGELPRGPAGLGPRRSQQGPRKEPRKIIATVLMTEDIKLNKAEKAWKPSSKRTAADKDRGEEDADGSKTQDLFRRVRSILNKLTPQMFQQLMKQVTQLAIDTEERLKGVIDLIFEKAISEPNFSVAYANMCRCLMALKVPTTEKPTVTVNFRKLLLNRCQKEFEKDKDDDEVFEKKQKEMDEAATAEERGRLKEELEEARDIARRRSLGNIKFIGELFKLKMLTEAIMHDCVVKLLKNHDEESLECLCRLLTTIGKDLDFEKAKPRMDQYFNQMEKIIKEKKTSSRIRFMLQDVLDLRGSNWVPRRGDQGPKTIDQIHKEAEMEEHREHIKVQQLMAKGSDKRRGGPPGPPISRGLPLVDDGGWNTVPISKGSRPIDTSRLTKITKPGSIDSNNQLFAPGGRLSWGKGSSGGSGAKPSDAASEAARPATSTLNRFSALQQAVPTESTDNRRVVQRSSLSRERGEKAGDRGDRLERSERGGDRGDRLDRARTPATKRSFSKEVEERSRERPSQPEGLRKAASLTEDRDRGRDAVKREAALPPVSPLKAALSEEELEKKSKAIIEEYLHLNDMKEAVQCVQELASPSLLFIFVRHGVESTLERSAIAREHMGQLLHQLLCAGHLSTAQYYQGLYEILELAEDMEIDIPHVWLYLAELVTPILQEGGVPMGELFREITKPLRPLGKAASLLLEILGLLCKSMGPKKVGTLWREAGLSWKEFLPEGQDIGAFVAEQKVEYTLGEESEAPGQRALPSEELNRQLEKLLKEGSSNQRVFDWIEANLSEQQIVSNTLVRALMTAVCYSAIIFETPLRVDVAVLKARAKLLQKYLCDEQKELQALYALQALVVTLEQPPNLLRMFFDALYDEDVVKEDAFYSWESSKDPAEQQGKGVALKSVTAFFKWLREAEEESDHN
Chain of UniProt Q96C92 (Q96C92 whole entry, looked up): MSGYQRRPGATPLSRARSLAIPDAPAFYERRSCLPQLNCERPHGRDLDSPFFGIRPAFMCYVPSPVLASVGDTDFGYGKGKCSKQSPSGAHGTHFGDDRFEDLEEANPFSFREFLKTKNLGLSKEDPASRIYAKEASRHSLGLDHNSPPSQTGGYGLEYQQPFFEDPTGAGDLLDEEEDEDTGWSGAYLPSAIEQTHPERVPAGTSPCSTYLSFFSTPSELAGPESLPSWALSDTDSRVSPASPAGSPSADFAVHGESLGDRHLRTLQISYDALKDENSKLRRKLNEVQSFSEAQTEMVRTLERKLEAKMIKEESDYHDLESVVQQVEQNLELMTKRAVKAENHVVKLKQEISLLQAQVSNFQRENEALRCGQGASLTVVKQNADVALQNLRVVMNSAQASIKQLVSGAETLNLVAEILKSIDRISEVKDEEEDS
Chain of UniProt P29692 (P29692 whole entry, looked up): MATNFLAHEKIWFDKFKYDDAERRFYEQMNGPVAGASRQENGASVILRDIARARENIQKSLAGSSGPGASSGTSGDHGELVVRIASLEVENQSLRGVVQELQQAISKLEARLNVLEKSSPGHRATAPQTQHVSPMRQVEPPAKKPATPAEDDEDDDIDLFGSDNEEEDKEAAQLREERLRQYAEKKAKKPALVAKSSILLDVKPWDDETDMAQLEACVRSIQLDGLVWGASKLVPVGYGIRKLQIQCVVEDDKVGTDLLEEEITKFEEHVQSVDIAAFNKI
Chain of UniProt Q9P2D6 (Q9P2D6 whole entry, looked up): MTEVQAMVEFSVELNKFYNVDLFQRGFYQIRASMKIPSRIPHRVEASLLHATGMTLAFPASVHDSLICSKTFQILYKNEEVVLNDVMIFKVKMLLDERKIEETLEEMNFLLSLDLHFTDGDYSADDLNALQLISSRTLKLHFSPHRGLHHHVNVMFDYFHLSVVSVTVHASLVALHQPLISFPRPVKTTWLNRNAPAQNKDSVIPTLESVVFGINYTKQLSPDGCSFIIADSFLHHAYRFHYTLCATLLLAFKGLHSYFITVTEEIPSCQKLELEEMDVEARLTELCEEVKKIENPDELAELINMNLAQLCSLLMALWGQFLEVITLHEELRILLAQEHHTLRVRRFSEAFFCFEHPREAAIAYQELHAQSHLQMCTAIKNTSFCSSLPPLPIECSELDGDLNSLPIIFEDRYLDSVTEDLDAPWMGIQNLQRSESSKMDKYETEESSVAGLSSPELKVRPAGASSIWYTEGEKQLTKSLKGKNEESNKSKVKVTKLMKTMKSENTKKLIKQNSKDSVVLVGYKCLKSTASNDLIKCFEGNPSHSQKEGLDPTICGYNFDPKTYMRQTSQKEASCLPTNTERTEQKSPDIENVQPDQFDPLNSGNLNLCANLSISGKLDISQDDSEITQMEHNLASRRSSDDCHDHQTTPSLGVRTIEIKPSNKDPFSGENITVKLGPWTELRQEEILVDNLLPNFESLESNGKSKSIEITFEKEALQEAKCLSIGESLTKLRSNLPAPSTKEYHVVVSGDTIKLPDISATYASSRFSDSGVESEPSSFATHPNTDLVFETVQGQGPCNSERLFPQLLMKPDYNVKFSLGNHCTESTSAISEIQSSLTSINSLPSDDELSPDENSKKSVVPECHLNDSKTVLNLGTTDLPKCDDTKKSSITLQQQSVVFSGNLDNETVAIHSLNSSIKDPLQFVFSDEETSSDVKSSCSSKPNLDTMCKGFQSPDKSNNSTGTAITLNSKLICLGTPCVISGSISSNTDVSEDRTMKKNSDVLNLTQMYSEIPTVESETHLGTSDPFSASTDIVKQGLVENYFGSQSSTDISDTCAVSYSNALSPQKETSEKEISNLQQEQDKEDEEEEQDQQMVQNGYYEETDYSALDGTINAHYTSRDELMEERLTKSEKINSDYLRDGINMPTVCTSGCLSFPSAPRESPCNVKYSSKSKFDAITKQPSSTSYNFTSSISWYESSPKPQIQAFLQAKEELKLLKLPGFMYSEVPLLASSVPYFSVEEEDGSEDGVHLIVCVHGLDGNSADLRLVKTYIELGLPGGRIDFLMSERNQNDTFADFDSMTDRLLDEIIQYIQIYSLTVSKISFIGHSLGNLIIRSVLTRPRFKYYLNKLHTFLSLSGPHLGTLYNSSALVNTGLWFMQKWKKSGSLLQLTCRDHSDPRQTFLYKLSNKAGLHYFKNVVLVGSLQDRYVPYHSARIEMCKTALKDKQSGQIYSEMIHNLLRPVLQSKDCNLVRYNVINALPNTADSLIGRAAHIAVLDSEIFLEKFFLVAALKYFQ
Chain of UniProt Q4LDG9 (Q4LDG9 whole entry, looked up): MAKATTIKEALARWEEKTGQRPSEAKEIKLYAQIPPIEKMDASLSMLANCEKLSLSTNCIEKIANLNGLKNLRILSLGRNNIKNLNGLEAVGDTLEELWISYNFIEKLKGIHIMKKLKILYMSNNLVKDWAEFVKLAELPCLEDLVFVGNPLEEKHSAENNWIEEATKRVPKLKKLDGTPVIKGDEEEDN

On to EIF3J isoform 2 (UniProt O75822), for which the log2 fold change is -0.099 in test [1]; 0.013 in test [2]; 0.107 in test [3]; -0.074 in test [4]; 0.051 in test [5]; 0.047 in test [6]. Moreover, the log2 fold change in test [7] was 0.02; in test [8], -0.116; in test [9], 0.035; in [10], 0.049; in test [11], -0.043; in [12], 0.161. Besides, the results for the log2 fold change in test [13], in test [14] and in [15] were -0.136, -0.038 and 0.011, respectively.
In the case of EPHB4 (UniProt P54760), the log2 fold change in [2] is 0.134; in test [4] it was -0.017; in [5], 0.395; in test [7], -0.937 (active); in test [8], 0.08; in [9] it was 0.15. The log2 fold change in [16] was -0.016.
For the target EIF4G1 (UniProt Q04637), the log2 fold change in test [17] was -0.118; in test [3] it was 0.071; in [18], -0.307; in test [19] it was 0.184; in test [12], -0.111; in [20], -0.082. The log2 fold change is -0.051 in test [13] and 0.227 in test [14].
With ENTR1 (UniProt Q96C92), the log2 fold change was -0.065 in [5], 0.075 in test [8], 0.003 in [12] and 0.048 in [14].
As for DNAJB1 (UniProt M0R128), the log2 fold change in test [17] is -0.062; in test [19], -0.018; in test [13], -0.082.
Consider DNAL1 (UniProt Q4LDG9), for which the log2 fold change in [1] is 0.009; in test [17], 0.024; in test [3], -0.098; in test [10] it was -0.035; in [11] it was 0.011; in [19] it was 0.025. Further, the log2 fold change in test [12] was -0.013; in [14], -0.102; in test [15] it was -0.067; in [16], -0.082.
With EEF1D isoform 3 (UniProt P29692), the log2 fold change in test [4] is -0.067; in test [7], -0.105; in [13], 0.212.
Turning to DDX46, A0A0C4DG89, the log2 fold change in test [4] was -0.083; in [6] it was 0.261; in [7], 0.032; in test [11], -0.009.
EGR1 (UniProt P18146): the log2 fold change in test [2] was 0.463; in test [17], 0.125; in [3] it was 0.164; in test [4], -0.54; in test [5] it was -0.24; in test [6] it was -0.183. Besides, the log2 fold change in test [7] is 0.079; in test [8], 0.067; in [18], -0.362; in [9], 0.063; in [11] it was 0.259; in [19], -0.518. Moreover, the log2 fold change in test [20] is -0.536; in test [13] it was -0.131; in [16], 0.36.
As to ELMO1 (UniProt Q92556), the log2 fold change in test [1] was -0.108; in test [2], 0.072; in test [4], 0.212; in test [6], 0.017; in [7] it was 0.08; in [9], 0.06. In addition, the log2 fold change in [10] is -0.019; in [11] it was 0; in test [12] it was 0.163; in [14] it was -0.043; in test [15], 0.033; in test [16] it was -0.299.
As to FAM135A (UniProt Q9P2D6), the log2 fold change in test [2] is 0.13; in test [6], 0.052; in test [9] it was 0.087; in test [11], 0.038.
